Data from the supplement of paper PMC3342239.
Counter-ions that a name gives are not always drawn.

System: Saccharomyces cerevisiae
Assay: fraction of cells in G1 phase (DNA content, flow cytometry); higher = more cells with unreplicated DNA (G1 delay)
Settings: temperature: 30 C; YPD; JTY2953 pdr5 snq2 (sensitized); drug added to: cultures diluted from stationary phase; 6-7 h
Summary of the method: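 Yeast (S. cerevisiae) in YPD at 30°C was treated with library drugs, and cells were then fixed in ethanol, stained with SYTOX Green and counted by flow cytometry over 10,000 events. Sensitized JTY2953 diluted 1∶200 from an overnight culture got a final 20 µg/ml and was fixed 6–7 h later; other runs dosed dividing JTY2953 (fixed at 6 h) or BY4741 (fixed at 4.33 h). G1 fraction means the Dean-Jett-Fox G1 peak area relative to the G1 and G2/M areas together.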

SMILES	fraction of cells in G1 phase
CSc1ccc2c(c1)N(CCC1CCCCN1C)c1ccccc1S2 (centres undefined) [Thioridazine HCl] (53.969 µM)	0.729
COc1ccc(CN2CCN(C(c3ccc(F)cc3)c3ccc(F)cc3)CC2)c(OC)c1OC [Lomerizine HCl] (42.685 µM)	0.638
COC(=O)C1=C(C)NC(C)=C(C(=O)OCC(C)C)C1c1ccccc1[N+](=O)[O-] (centres undefined) [Nisoldipine] (51.4901 µM)	0.605
CO[C@@]12[C@H](COC(N)=O)C3=C(C(=O)C(C)=C(N)C3=O)N1C[C@@H]1N[C@@H]12 [Mitomycin c] (59.8203 µM)	0.273
Clc1ccc(Nc2nnc(Cc3ccncc3)c3ccccc23)cc1 [Vatalanib] (57.6664 µM)	0.699
COC(=O)C1=C(C)NC(C)=C(C(=O)OCCCN2CCC(c3ccccc3)(c3ccccc3)CC2)[C@H]1c1cccc([N+](=O)[O-])c1 [Niguldipine HCl] (30.9502 µM)	0.684
CCOC(=O)N1CCC(=C2c3ccc(Cl)cc3CCc3cccnc32)CC1 [Loratadine] (52.2338 µM)	0.778
Clc1ccc(C(Cn2ccnc2)OCc2ccsc2Cl)c(Cl)c1 (centres undefined) [Tioconazole] (51.5839 µM)	0.863
COC1=C(OC)C(=O)C(CCCCCCCCCCO)=C(C)C1=O [Idebenone] (59.0933 µM)	0.693
CCCCCCCCCCCCCCCCOP(=O)([O-])OCC[N+](C)(C)C [Miltefosine] (49.0703 µM)	0.858
O=c1[nH]c2ccccc2n1CCCN1CCN(C(c2ccccc2)c2ccccc2)CC1 [Oxatomide] (46.886 µM)	0.836
CN(C)CCCN1c2ccccc2Sc2ccc(Cl)cc21 [Chlorpromazine HCl] (62.7212 µM)	0.278
COC(=O)[C@H](c1ccccc1Cl)N1CCc2sccc2C1 [Clopidogrel sulfate] (62.1449 µM)	0.642
CCOC(=O)C1=C(C)NC(C)=C(C(=O)OC)C1c1cccc(Cl)c1Cl (centres undefined) [Felodipine] (52.0478 µM)	0.683
CN(C)CCOc1ccc(/C(=C(/CCCl)c2ccccc2)c2ccccc2)cc1 [Toremifene] (49.2645 µM)	0.901
COc1cccc2c1C(=O)c1c(O)c3c(c(O)c1C2=O)C[C@@](O)(C(=O)CO)C[C@@H]3O[C@H]1C[C@H](N)[C@H](O)[C@H](C)O1 [Doxorubicin HCl] (34.4828 µM)	0.64
Fc1ccc(C(c2ccc(F)cc2)N2CCN(C/C=C/c3ccccc3)CC2)cc1 [Flunarizine-2HCl] (41.8936 µM)	0.605
CCN(CC)CCOc1ccc(C(=C(Cl)c2ccccc2)c2ccccc2)cc1 [Clomiphene citrate] (49.2645 µM)	0.88
C[C@H](CS)C(=O)N1CCC[C@H]1C(=O)O [Captopril] (92.0434 µM)	0.633
O=C1NCN(c2ccccc2)C12CCN(CCCC(c1ccc(F)cc1)c1ccc(F)cc1)CC2 [Fluspirilene] (42.0533 µM)	0.865

SMILES	fraction of cells in G1 phase
C=C1/C(=C\C=C2/CCC[C@]3(C)[C@@H]([C@H](C)CCCC(C)C)CC[C@@H]23)C[C@@H](O)C[C@@H]1O [Alfacalcidol] (49.9188 µM)	0.606
CN1CCN(C2=Nc3cc(Cl)ccc3Nc3ccccc32)CC1 [Clozapine] (61.1935 µM)	0.319
CC/C(=C(/CC)c1ccc(O)cc1)c1ccc(O)cc1 [Diethylstilbestrol] (74.5271 µM)	0.838
CCC(C)(C)C(=O)O[C@H]1C[C@@H](C)C=C2C=C[C@H](C)[C@H](CC[C@@H]3C[C@@H](O)CC(=O)O3)[C@H]21 [Simvastatin] (47.7808 µM)	0.879
O=C1CCc2ccc(OCCCCN3CCN(c4cccc(Cl)c4Cl)CC3)cc2N1 [Aripiprazole] (44.6034 µM)	0.854
Fc1ccc([C@@H]2CCNC[C@H]2COc2ccc3c(c2)OCO3)cc1 [Paroxetine HCl] (60.7211 µM)	0.387
CCCCc1oc2ccccc2c1C(=O)c1cc(I)c(OCCN(CC)CC)c(I)c1 [Amiodarone] (30.9922 µM)	0.868
OC(Cn1cncn1)(Cn1cncn1)c1ccc(F)cc1F [Fluconazole] (65.3004 µM)	0.611
CCOC(=O)C1=C(COCCN)NC(C)=C(C(=O)OC)C1c1ccccc1Cl (centres undefined) [Amlodipine] (48.9134 µM)	0.768
Clc1ccc(COC(Cn2ccnc2)c2ccc(Cl)cc2Cl)c(Cl)c1 (centres undefined) [Miconazole] (48.0611 µM)	0.869
CNCCC(Oc1ccc(C(F)(F)F)cc1)c1ccccc1 (centres undefined) [Fluoxetine HCl] (64.655 µM)	0.17
COc1ccc(-c2cc(=S)ss2)cc1 [Anethole-trithione (anetholtrithion)] (83.2062 µM)	0.735
CCc1nn(CCCN2CCN(c3cccc(Cl)c3)CC2)c(=O)n1CCOc1ccccc1 [Nefazodone] (42.5515 µM)	0.721
OCCN1CCN(CCCN2c3ccccc3Sc3ccc(C(F)(F)F)cc32)CC1 [Fluphenazine 2HCl] (45.711 µM)	0.862
C[C@]12CCC(=O)C=C1C=C[C@@H]1[C@@H]2CC[C@@]2(C)[C@H]1CC[C@@]21CCC(=O)O1 [Canrenone] (58.7429 µM)	0.612
CC(=O)OCC1OC([S-])C(OC(C)=O)C(OC(C)=O)C1OC(C)=O.CC[PH+](CC)CC.[Au+] (centres undefined) [Auranofin] (29.4771 µM)	0.709
CC(=O)[C@]1(O)Cc2c(O)c3c(c(O)c2[C@@H](O[C@H]2C[C@H](N)[C@H](O)[C@H](C)O2)C1)C(=O)c1ccccc1C3=O [Idarubicin] (40.2005 µM)	0.291
CC1=C(/C=C/C(C)=C/C=C/C(C)=C/C(=O)Nc2ccc(O)cc2)C(C)(C)CCC1 [Fenretinide] (51.0779 µM)	0.604
C=C1/C(=C\C=C2/CCC[C@]3(C)[C@@H]([C@H](C)/C=C/[C@@H](O)C4CC4)CC[C@@H]23)C[C@@H](O)C[C@@H]1O [Calcipotriene] (48.471 µM)	0.634
